Laboratory results as given in ChEMBL document CHEMBL3988442, “University of Dundee, Small-Polar-MMV Screening Library” (2021).
Screen size: about 48,000 compounds; about 13,000 (27%) showed an effect of 50% or more. The list shows a part of the results.

test system: Wolbachia pipientis; assay: Anti-Wolbachia Cell-Based Screen; assay type: functional; parameters: scale not given: in the data most compounds retested in dose-response had high values; conditions: 5 µM

Row | SMILES | Percent Effect
1 | CC(C)c1cc(N2CCC3(CC2)CN(C)CCN3C)ncn1 | -0.4054%
2 | O=S1(=O)CCC(n2cc(C3=CCN(CCN4CCCCC4)CC3)cn2)C1 (stereo not given) | 5.738%
3 | COCc1cn(C[C@H]2C[C@@H]3CCN2C[C@@H]3C(=O)N2CCOCC2)nn1 | -6.421%
4 | Cc1cc(Cl)ccc1C(=O)C1CCCN(Cc2cnc(N(C)C)s2)C1 (stereo not given) | 5.845%
5 | O=C(O)C(F)(F)F.O=C(O)C(F)(F)F.O=S(=O)(C1CC1)N1CCC2(CC1)CN(Cc1ccccn1)CCO2 | 101%
6 | COc1cc(N2CCN(CC3CC3)c3nc(C)ccc3C2)ncn1 | 95.93%
7 | C/C(=C\c1ccco1)CN(C)C(C)Cc1ccccn1 (stereo not given) | -10.17%
8 | c1cc(CN2CCOC3(CCCC3)C2)no1 | -7.47%
9 | Nc1cnc(-c2cccc3c2CCNC3)cn1 | 7.253%
10 | Cc1nc(N(C)C)nc2c1COCC21CCN(CC2CC2)C1.O=C(O)C(F)(F)F (stereo not given) | 103%
11 | CCS(=O)(=O)NC[C@]12COC[C@H]1CN(Cc1ccccn1)C2.O=C(O)C(F)(F)F.O=C(O)C(F)(F)F | 3.316%
12 | Cc1nc(O)cc(CNC(=O)CC[C@@H]2CCCN3CCCC[C@H]23)n1 | -12.46%
13 | CN1CCN2C(=O)N(C3CCOCC3)C[C@H]2C1 | -7.245%
14 | CC(C)NC1CC2(CCNCC2)c2cc(F)ccc21.Cl.Cl (stereo not given) | 1.689%
15 | COc1cccc(CC(=O)N2CCCSCC2CN2CCCC2)c1 (stereo not given) | 23.31%
16 | Cc1cc(CN2C[C@@H]3CCCO[C@@H]3[C@H](N(C)C(C)C)C2)no1.O=C(O)C(F)(F)F.O=C(O)C(F)(F)F | -6.146%
17 | Cc1ccc(N2C[C@@H]3OCCN(CC4CC4)[C@@H]3C2)nn1.O=C(O)C(F)(F)F | 101.4%
18 | CC(C)N1[C@H](Cn2cncn2)C[C@@H]2CN(c3ncccn3)CC[C@@H]21.O=C(O)C(F)(F)F | 2.319%
19 | Cc1n[nH]c2c1C(c1ccc3c(c1)OCO3)SCC(=O)N2 (stereo not given) | 118.8%
20 | CN(C)C(=O)CN1CCOCC2(C1)CN(c1ncccn1)CCO2.O=C(O)C(F)(F)F (stereo not given) | 101.1%
21 | CCS(=O)(=O)N1CCc2c(COC)cncc2C1 | 85.06%
22 | O=C(COc1ccccc1)N1C[C@@H](O)[C@H](N2CCCC2)C1.O=CO | 3.295%
23 | COc1ccc(CNC(C)Cn2cccn2)c(OC)c1OC.Cl (stereo not given) | 98.57%

Row | SMILES | Percent Effect
24 | CC(=O)c1cc(CC(=O)N2CCN(CCOc3ccccc3)CC2)cs1 | -5.45%
25 | CCN1CCC2(COCc3cnc(NCC4CC4)nc32)C1.O=C(O)C(F)(F)F (stereo not given) | -6.306%
26 | Cc1nc(C2CCCN(C(C)C)C2)sc1Br (stereo not given) | 117%
27 | CC(C)=CCN1C[C@H]2CC[C@@H]1CN(C(=O)Cc1c(C)nc(C)[nH]c1=O)C2 | -7.395%
28 | COc1cc(C2(C(=O)NCCn3ccnc3)CCCC2)ccc1C | 17.74%
29 | O=C1NCC2(CCCN(Cc3cccnc3)C2)Oc2ccccc21 (stereo not given) | 95.18%
30 | CCOC(=O)[C@@H]1[C@H]2CN(C(=O)OC)CCN2C[C@H]1c1ccccc1 | 104.3%
31 | Cc1cccc(CN2C[C@H]3CC[C@@H]2CN(Cc2[nH]cnc2C)C3)n1 | -2.11%
32 | COCc1cncc2c1CCN(Cc1cccs1)C2.O=C(O)C(F)(F)F.O=C(O)C(F)(F)F | 82.87%
33 | O=C(O)C(F)(F)F.O=C(O)C(F)(F)F.O=C(O)C(F)(F)F.c1cc(CN2CCO[C@H]3[C@H](OCCN4CCCC4)CC[C@@H]32)ccn1 | 104.9%
34 | CC(C)S(=O)(=O)N1C[C@@H](c2ccccc2)[C@H]2[C@H]1CCCCCN2C | 189.5%
35 | CCS(=O)(=O)N1CCN(CCOC)c2ncccc2C1 | 117.1%
36 | CN1CCC(N2CCN3C(=O)NC[C@H]3C2)CC1 | -3.981%
37 | COc1nc(N2CCNCC2)ncc1Br | -8.9%
38 | CNC(=O)[C@H]1C[C@H]2OCC[C@H]2N(CC2CC2)C1.O=C(O)C(F)(F)F | -3.474%
39 | CC(C)CCN1C[C@@H]2OCCN(c3ncc(F)cn3)[C@@H]2C1.O=C(O)C(F)(F)F | 92%
40 | CC1(C)C(C(=O)NCCC2CN(Cc3c[nH]cn3)CCO2)C1(C)C (stereo not given) | -1.625%
41 | O=C(O)C(F)(F)F.O=C(O)C(F)(F)F.c1ccc(CO[C@@H]2CN(Cc3nccs3)[C@@H]3COC[C@@H]32)nc1 | 102.5%
42 | CC(C)N1CCC2(CC1)C(=O)N(c1cccnc1)c1ccc(F)cc12.Cl | -1.595%
43 | O=C1Nc2ccccc2C12CCCN(Cc1ccncc1)C2 (stereo not given) | -10.97%
44 | O=C1CSC(c2ccc3c(c2)OCO3)c2cn[nH]c2N1 (stereo not given) | 128%
45 | O=C(O)C(F)(F)F.O=C(O)C(F)(F)F.c1cc(CO[C@@H]2CN(Cc3ccoc3)[C@@H]3CCCO[C@@H]32)ccn1 | 101.1%
